# Values without a mark were called inactive. The source made the active and inactive calls. No stated cut-off is given here; in the data, active means fold change permeability below about 0.7 or above about 1.3; inactive means in between. Residues, ends and D or L forms follow the SMILES beside them. *: point of attachment. Cbz = O=C(OCc1ccccc1)*
# Assay: modulators of brain endothelial barrier permeability, primary screen, cell-based, FITC-avidin fluorescence, HTS (AID 1963498); further: test concentration not given here
# Conditions: actives lie on both sides
row,SMILES,fold change permeability
1,CN(C)CC(O)Cn1c2ccc(Br)cc2c2cc(Br)ccc21 (centres undefined),1.5 (active)
2,NC(N)=NCCC[C@H](N)C(=O)O,1.1
3,C[C@H](C#Cc1ccc(Cc2ccc(F)cc2)s1)N(O)C(N)=O,1.1
4,COCCOC(=O)C1=C(C)NC(C)=C(C(=O)OC(C)C)C1c1cccc([N+](=O)[O-])c1 (centres undefined),0.7 (active)
5,CC[C@H](NC(=O)c1c(O)c(-c2ccccc2)nc2ccccc12)c1ccccc1,1.1
6,N[C@@H](Cc1cnc[nH]1)C(=O)O,0.9
7,CNS(=O)(=O)CCc1ccc2[nH]cc(C3CCN(C)CC3)c2c1,1
8,Cc1cc(O)c2c(c1)C(=O)c1cc(O)cc(O)c1C2=O,1.3 (active)
9,O=C(C1CCCCC1)N1CC(=O)N2CCc3ccccc3C2C1 (centres undefined),1.2
10,CC(C)[C@H](NC(=O)OCc1ccccc1)C(=O)N[C@H](C=O)Cc1ccccc1 (Cbz-Val-Phe-aldehyde),1.4 (active)
11,CCOC(=O)[C@@H](N)CCC(=O)N[C@@H](CSCc1ccccc1)C(=O)N[C@@H](C(=O)OCC)c1ccccc1,1.3 (active)
12,O=c1[nH]ccc2c(O)cccc12,2.2 (active)
13,CN1CC[C@]2(CCN3CCc4c(oc5ccccc45)[C@@H]3C2)N(C)C1=O,1.1
14,CN1CCN(C2Cc3ccccc3Sc3ccc(Cl)cc32)CC1 (centres undefined),1.2
15,COc1cccc(OC)c1-c1cc(C(=O)NC2(C(=O)O)C3CC4CC(C3)CC2C4)nn1-c1ccc(C(=O)N(C)CCCN(C)C)cc1C(C)C (centres undefined),0.9
16,CN(C)c1cc2c(Nc3ccc4c(cnn4Cc4ccccc4)c3)ncnc2cn1,3.5 (active)
17,NC1(C(=O)O)CCCCC1,1
18,CC(C)(C)NCC(O)COc1cccc2[nH]c(=O)[nH]c12 (centres undefined),1
19,Cc1nc(Nc2cnn(C3CCNCC3)c2)nc2c1N(C)C(=O)c1cc3ccccc3cc1N2C,1
20,CC(/C=C/c1cccc(Oc2ccc(F)cc2)c1)N(O)C(N)=O (centres undefined),1.1

row,SMILES,fold change permeability
1,Nc1ncn([C@@H]2O[C@H](CO)[C@@H](O)[C@H]2O)c(=O)n1,1.1
2,O=C(CCCCCN1CCN(c2ccccc2-c2ccccc2)CC1)NC1CCCc2ccccc21 (centres undefined),1.1
3,C[C@H]1c2cccc(O)c2C(O)=C2C(=O)[C@]3(O)C(O)=C(C(N)=O)C(=O)[C@@H](N(C)C)[C@@H]3[C@@H](O)[C@@H]21,0.9
4,CN(C)CCCNC(=O)c1ccc(-c2cc(O)c3ncccc3c2)cc1,0.8
5,S=C(Nc1ccccc1)Nc1nccs1,1.3 (active)
6,C=C1CCN([C@H](C)[C@](O)(Cn2cncn2)c2ccc(F)cc2F)CC1,1.4 (active)
7,Cc1nc2ccc(NC(=O)Nc3ccnc4cccnc34)cc2o1,1.4 (active)
8,Clc1ccc(N2CCN(Cc3cc4ccccn4n3)CC2)cc1,1.3 (active)
9,CC(C)(C)c1ccc(CN2CCN(C(c3ccccc3)c3ccc(Cl)cc3)CC2)cc1 (centres undefined),1.6 (active)
10,CCCCCN=C(N)N/N=C/c1c[nH]c2ccc(OC)cc12,0.9
11,NC(N)=NC(=O)c1nc(Cl)c(N2CCCCCC2)nc1N,1.1
12,O=C(O)C1=CCNCC1,1
13,NC(N)=NCCC[C@H](NC(=O)[C@@H](N)Cc1ccc(O)cc1)C(=O)O,1.2
14,CC(C)C[C@H](NC(=O)[C@H]1O[C@@H]1C(=O)O)C(=O)NCCCCN=C(N)N,1.3 (active)
15,COc1nc(C)cnc1NS(=O)(=O)c1cccnc1-c1ccc(-c2nnco2)cc1,1.4 (active)
16,C=CCNc1ncnc2ccc(Br)cc12,1.2
17,Cc1cc(C(=O)Cn2cc(C#N)ccc2=O)c(C)n1Cc1ccccc1,1.7 (active)
18,CC(C)(C)c1cc(/C=C(\C#N)C(N)=S)cc(C(C)(C)C)c1O,1.5 (active)
19,N#Cc1cc2nc(O)c(O)nc2cc1[N+](=O)[O-],1.2

# Reference: PubChem BioAssay
